Rows were chosen to be rich in hits. Some 11% of all compounds tested hit in one or more screens of this group.
HPGD inh: inhibitors of human 15-hydroxyprostaglandin dehydrogenase (HPGD) | purified HPGD, NADH fluorescence kinetic, PGE2 substrate | Potency, µM, for the others: top-dose activity change, negative = inhibition, actives largely listed as inhibitors | P15428 | 150,000 tested, 4.3% active; further: potency means the concentration at half of the fitted maximal effect
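NADH formation kinetics: reaction with 30 uM PGE2 and 1 mM NAD+ (final), 20 nM enzyme, Tris-HCl pH 8 with Tween 20, after 15 min compound preincubation at room temperature. Fluorescence change, last versus first of five reads.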
ALDH1A1 inh: ALDH1A1 (human) enzyme inhibition; Potency, µM (highest dose often 75.3 µM), for inactives: top-dose activity, negative = inhibition, most hits filed as inhibitors; 220,000 tested, 7.3% active; AID 1030; Purified ALDH1A1, NADH fluorescence, propionaldehyde substrate; P00352;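 further: potency means the concentration at half of the fitted maximal effect; plate controls were no enzyme wells and a reference inhibitor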
Target sequence (P00352 whole entry, looked up): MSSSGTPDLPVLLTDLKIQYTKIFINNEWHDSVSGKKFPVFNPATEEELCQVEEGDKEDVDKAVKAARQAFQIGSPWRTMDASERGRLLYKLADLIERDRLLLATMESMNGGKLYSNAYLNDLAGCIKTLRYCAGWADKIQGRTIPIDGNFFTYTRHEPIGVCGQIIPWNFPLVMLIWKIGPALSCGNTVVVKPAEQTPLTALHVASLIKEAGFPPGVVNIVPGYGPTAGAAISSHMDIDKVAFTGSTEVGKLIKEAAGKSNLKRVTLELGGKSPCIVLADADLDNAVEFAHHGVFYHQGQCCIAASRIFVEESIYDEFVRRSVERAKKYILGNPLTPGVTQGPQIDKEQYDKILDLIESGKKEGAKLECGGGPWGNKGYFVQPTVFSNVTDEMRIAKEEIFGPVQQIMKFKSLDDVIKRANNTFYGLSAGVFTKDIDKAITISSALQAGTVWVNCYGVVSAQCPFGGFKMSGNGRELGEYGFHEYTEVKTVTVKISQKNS
PNC inhibitor: perinucleolar compartment assembly inhibition. activity change (PNC), negative = inhibition, % at 10 µM. 140,000 tested, 3.1% active. PC3M PTB-GFP, PNC prevalence imaging, 16 h; hits give low values;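 active means readout at or below -70, meaning at least 70% loss of cells showing the perinucleolar compartment, a nuclear body marking cancer cells; inconclusive means readout between -30 and a set limit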;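 further: plate controls were DMSO wells for no effect and camptothecin positive control wells for full effect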
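Compounds are pinned in duplicate onto adhered PC3M cells stably expressing GFP-tagged PTB and incubated 16 h at 37 C. Cells are then fixed, nuclei stained with Hoechst, and PNC-positive cells counted.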
* hit, by the source's call; ? = inconclusive; . = no result given; [ ] = remark or other dose. Unless noted, the call rests on the fitted dose curve; in most records, active means well fitted inhibition curve with a large enough effect (not every such curve was filed as active); inconclusive means small, poorly fitted or top-dose-only effect, or another doubt; inactive means no such curve, though single readings can be large or run the other way. Unless noted, on the % scale 0 is the no-effect control and ±100 the full control effect.

SMILES	HPGD inh	ALDH1A1 inh	PNC inhibitor
O=C(N/N=C/c1cc(Cl)ccc1O)c1ccc(Br)cc1	-19%	-10%	-107*
Cc1ccc(C(=O)Nc2cccc(C(=O)NCc3ccccc3)c2)o1	-19%	-2%	-10
COc1ccc(C2SCC(=O)N2CCc2ccc(OC)c(OC)c2)cc1 (configuration not stated)	.	-4%	.
Cc1ccc2[nH]c3c(c2c1)CN(C(=O)CN1c2ccc(F)cc2CCC1C)CC3 (configuration not stated)	?	?	11
COc1ccc(C2=NN(CCC(=O)NCc3cccs3)C(=O)CC2)cc1	.	-6%	.
O=C(CN1CCN(S(=O)(=O)c2ccc(Br)cc2)CC1)N/N=C/c1ccc(Cl)c([N+](=O)[O-])c1	-8%	20µM*	75
COCc1nnc(NC(=O)c2ccccc2[N+](=O)[O-])s1	-18%	?	15
Cc1cccc(C)c1NC(=O)CN1CCN(CCCC(c2ccc(F)cc2)c2ccc(F)cc2)CC1	-3%	4%[20.9 µM]	.
NCCSC1CC(=O)N(Cc2ccc(F)cc2)C1=O (configuration not stated)	.	2.2µM*	.
COc1ccc2nc(NC(=O)C(NS(=O)(=O)c3cccc4nsnc34)C(C)C)sc2c1 (configuration not stated)	-6%	-2%	?
CCOC(=O)C(C#N)C(c1cccnc1)c1c(C)[nH][nH]c1=O (configuration not stated)	0%	-7%	9
CCOC(=O)C1=C(CN2CC(C)CC(C)C2)NC(=O)NC1c1ccc2c(c1)OCO2 (configuration not stated)	.	0%	.
CC(=O)Nc1cccc(NC=C(C#N)C#N)c1	.	8%	.
[O-][n+]1c(CN2CCCCC2)nc2cccc3c2c1-c1ccccc1-3	?	1µM*	.
CCCn1c(=O)c2c(nc3n2CCS3)n(C)c1=O	.	13%	.
CCN(CC(=O)Nc1ccc(N2CCOCC2)cc1)C(=O)COc1ccccc1OC	.	5%	.
Cn1nc(-c2ccc(C(=O)O)cc2)c2ccccc2c1=O	7.9µM*	6%	35
CS(=O)(=O)NCCNC(=O)c1cc(OCC(F)(F)F)ccc1OCC(F)(F)F	.	8%	.
COc1cccc(OC)c1C(=O)Nc1cccnc1	.	3%	.
Cc1cc(C)nc(N/N=C/c2ccccc2)n1	14µM*	10µM*	14
COc1ccc(N2CCN(C(=O)CCS(=O)(=O)c3cccc4nsnc34)CC2)cc1	-12%	?	-85*
Cc1cc(NC(=O)CSc2nnc(-c3cccnc3)n2Cc2ccccc2)no1	.	7%	.
O=C(O)/C=C/C(=O)Nc1cccc(C(F)(F)F)c1	0%	20µM*	?
CCC(C)(C)NC(=O)c1ccc(S(=O)(=O)N(C)c2ccccc2OC)cc1	-4%	4%	-9
CCC(=O)Nc1ccc(OC)cc1OC	-12%	6%	?
SMILES	HPGD inh	ALDH1A1 inh	PNC inhibitor
Cc1ccccc1CSCC(=O)NCc1ccco1	11µM*	16µM*	24
OC(CSc1ccc(F)cc1)CN1CCN(c2ccccc2)CC1 (configuration not stated)	.	0%	.
C(=Nc1ccc(Nc2ccccc2)cc1)c1ccc2ccccc2c1	-23%	?	-83*
COc1cc(-n2c(C)nc3cc(C(=O)N4CCOCC4)ccc32)cc(OC)c1OC	32µM*	2%	?
CCCC(=O)Nc1sc(Cc2ccccc2)c(C)c1C(N)=O	.	1.8µM*	.
O=C1CC(c2ccco2)Cc2nc(Nc3ccc(F)cc3)ncc21 (configuration not stated)	-18%	10µM*	8
COc1ccc(CCNc2c([N+](=O)[O-])c(=O)oc3ccccc23)cc1OC	16µM*	0%	50
Cc1nc2cc(Nc3ccncc3)ccc2s1	.	15%	.
CCCn1c(N)c(C(c2ccc(C(=O)OC)cc2)N2CCN(c3ccccc3)CC2)c(=O)[nH]c1=O (configuration not stated)	-19%	?	-18
COc1ccc(S(=O)(=O)N2CCCN(CC(=O)C(C)(C)C)CC2)cc1	-11%	20µM*	38
COc1ccc(-c2c(O)c3c(OC)c4c(cc3oc2=O)OC(C)(C)C=C4)cc1	-22%	?	.
CC(C)c1onc(C(=O)N2CCN(Cc3ccccc3)CC2)c1[N+](=O)[O-]	-8%	2.5µM*	16
CC1(c2cccc3ccccc23)NC(=O)N(CC(=O)NC2CCS(=O)(=O)C2)C1=O (configuration not stated)	.	5%	17
Cc1ccnc(NS(=O)(=O)c2ccc(N)cc2)n1	-13%	-1%	15
COCCNC(=O)c1c[nH]c2cc(OC)c(OC)cc2c1=O	-10%	-10%	?
Nc1c(-c2ccccc2)n[nH]c1-c1ccccc1	?	?	-30
CCCCC(C)(C)[C@H](O)/C=C/[C@H]1[C@H](O)CC(=O)[C@@H]1C/C=C\CCCC(=O)O	-4%	-12%	.
COc1ccc(NC(=O)N2CCC3(CC2)CCN(C(=O)c2cc(C(F)(F)F)cc(C(F)(F)F)c2)CC3)cc1	-5%	3%	.
CCc1nc2ccccc2n1CC(C)C(=O)O (configuration not stated)	-12%	5%	-100*
Cc1c(C#N)sc(C(N)=O)c1C	.	-5%	.
N#CCCN1CCN(C2=NC(=O)/C(=C\c3cccs3)S2)CC1	.	25µM*	.
O=C(C1CCC1)N1CCN(Cc2ccccc2)CC1	-6%	-2%	9
CC(C)CCCC(C)C1CCC2C3C(=O)C=C4CC(O)CC[C@@]4(C)C3CC[C@@]12C (some centres not stated)	-10%	-6%	.
Cn1nnnc1SCC(=O)Nc1ccc(Br)cc1Cl	-16%	?	-100*
COC(=O)COc1nc(C)c2c(c1C#N)CC(C)(C)OC2	-16%	?	?
SMILES	HPGD inh	ALDH1A1 inh	PNC inhibitor
COc1ccc(Nc2ccc(N3C(=O)CCCC3=O)cc2[N+](=O)[O-])c(OC)c1	-16%	1%	?
Cc1cccc(NCCC(=O)c2ccc(Br)cc2)c1	-10%	0.79µM*	-21
O=C(/C=C/C=C/c1ccccc1)c1ccco1	.	28µM*	.
Cc1cc(NC(=S)N(Cc2ccc(Br)cc2)Cc2ccc(C(=O)O)cc2)ccc1Cl	.	-7%	.
Cc1cccc(C(=O)c2c[nH]cc2-c2ccccc2)c1	-7%	8%	?
CCC(C)(C(=O)Nc1ccccc1C)N(C(=O)CNC(C)=O)c1ccccc1C (configuration not stated)	-3%	-2%	45
CC1CCCCC1NC(=O)CCCn1c(=S)[nH]c2ccccc2c1=O (configuration not stated)	.	2%	.
Cc1ccc(N(CC(=O)N2CC(=O)Nc3ccccc32)S(=O)(=O)c2ccc3c(c2)OCCO3)cc1	-14%	?	-100*
COc1cc(C=O)ccc1OCCCCOc1ccccc1[N+](=O)[O-]	-26%	5µM*	?
O=C(NC(CC(=O)N1CCN(c2ccc([N+](=O)[O-])cc2)CC1)c1ccccc1)c1ccccc1Cl (configuration not stated)	-10%	?	-6
CC(=O)c1cccc(NC(=O)NC2CC3CCCC(C2)N3CC(C)C)c1 (configuration not stated)	-10%	-7%	-100*
CCCOc1ccc(C(=O)NCC(C)(C)N2CCOCC2)cc1	.	17%	.
CC1(C)CC(=O)c2c(Cc3ccccc3)noc2C1	.	-4%	.
Cc1cccc(N/C(N)=N/c2nc(C)cc(=O)[nH]2)c1	.	-2%	.
COc1ccccc1NC(=O)c1cc(S(=O)(=O)NCc2ccccc2)ccc1F	.	12%	.
O=C(/C=C/c1cccc(Oc2ccccc2)c1)N1CCOCC1	.	5%	.
CN(C)C(=S)c1ccccc1	.	7.1µM*	.
COC(=O)c1c(Cl)c(Cl)c(C(=O)OC)c(Cl)c1Cl	-12%	12%	.
